Measurements from PubChem BioAssay AID1159580 (chemical genetic matrix, 2015).
Several values for one entry are separate records, joined by “and”; a condition that tells them apart may be missing. Equal values may be shown once. Hit rate of the full screen: of about 5,500 compounds, about 2,000 (36%) were called active. About 18% were inconclusive and are not listed. No stated cut-off is given here; in the data, active means normalized growth mostly below about 0.91 (no sharp cut-off); inconclusive means no clear call, values can overlap the other calls; inactive means mostly above about 0.92. Some of the results follow.

Assay: chemical genetic growth profiling, strain panel (AID 1159580);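 further: tested at 20 µM; growth read once vehicle control cultures reached saturation at 30 °C; 1 = growth at the plate median or of vehicle wells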
Conditions: growth OD

Measured: normalized growth

CCN(CC)CCNC(=O)COc1ccc(OC)cc1
inactive: S. cerevisiae deletion strains, locus YAL013W, strain DEP1, stronger effect = lower value 1 | S. cerevisiae deletion strains, locus YBR021W, strain FUR4, stronger effect = lower value 1.01 | S. cerevisiae deletion strains, locus YBR229C, strain ROT2, stronger effect = lower value 0.995 | S. cerevisiae deletion strains, locus YCL029C, strain bik1, stronger effect = lower value 0.983 | S. cerevisiae deletion strains, locus YDL035C, strain GPR1, stronger effect = lower value 1.02 | S. cerevisiae deletion strains, locus YDL074C, strain BRE1, stronger effect = lower value 0.989 | S. cerevisiae deletion strains, locus YDL101C, strain DUN1, stronger effect = lower value 0.993 | S. cerevisiae deletion strains, locus YDL134C, strain PPH21, stronger effect = lower value 1.01 | S. cerevisiae deletion strains, locus YDL185W, strain tfp1, stronger effect = lower value 0.964 | S. cerevisiae deletion strains, locus YDL192W, strain arf1, stronger effect = lower value 0.995 | S. cerevisiae deletion strains, locus YDR101C, strain arx1, stronger effect = lower value 0.973 | S. cerevisiae deletion strains, locus YDR150W, strain NUM1, stronger effect = lower value 0.993 | S. cerevisiae deletion strains, locus YDR162C, strain NBP2, stronger effect = lower value 1.01 | S. cerevisiae deletion strains, locus YDR318W, strain mcm21, stronger effect = lower value 0.988 | S. cerevisiae deletion strains, locus YDR388W, stronger effect = lower value 0.997 | S. cerevisiae deletion strains, locus YDR502C, strain sam2, stronger effect = lower value 1.01 | S. cerevisiae deletion strains, locus YEL061C, strain CIN8, stronger effect = lower value 1 | S. cerevisiae deletion strains, locus YER110C, stronger effect = lower value 0.989 | S. cerevisiae deletion strains, locus YER155C, strain BEM2, stronger effect = lower value 0.998 | S. cerevisiae deletion strains, locus YER167W, strain BCK2, stronger effect = lower value 1.01 | S. cerevisiae deletion strains, locus YGL078C, strain dbp3, stronger effect = lower value 0.997 | S. cerevisiae deletion strains, locus YGL086W, strain mad1, stronger effect = lower value 1.02 | S. cerevisiae deletion strains, locus YGL248W, strain PDE1, stronger effect = lower value 0.995 | S. cerevisiae deletion strains, locus YGR078C, strain PAC10, stronger effect = lower value 0.992 | S. cerevisiae deletion strains, locus YGR135W, strain pre9, stronger effect = lower value 1.01 | S. cerevisiae deletion strains, locus YGR229C, strain SMI1, stronger effect = lower value 1.01 | S. cerevisiae deletion strains, locus YGR252W, strain gcn5, stronger effect = lower value 1.15 | S. cerevisiae deletion strains, locus YHR030C, strain SLT2, stronger effect = lower value 0.995 and 0.975 | S. cerevisiae deletion strains, locus YHR079C, strain IRE1 (second series), stronger effect = lower value 0.986 | S. cerevisiae deletion strains, locus YHR079C, strain IRE1, stronger effect = lower value 0.965 | S. cerevisiae deletion strains, locus YHR094C, strain hxt1, stronger effect = lower value 0.981 | S. cerevisiae deletion strains, locus YHR129C, strain ARP1, stronger effect = lower value 0.994 | S. cerevisiae deletion strains, locus YHR200W, strain rpn10, stronger effect = lower value 0.989 | S. cerevisiae deletion strains, locus YIL066C, strain RNR3, stronger effect = lower value 0.999 | S. cerevisiae deletion strains, locus YIL073C, strain SPO22, stronger effect = lower value 0.974 | S. cerevisiae deletion strains, locus YIL125W, strain kgd1, stronger effect = lower value 1 | S. cerevisiae deletion strains, locus YIR030C, strain dcg1, stronger effect = lower value 0.999 | S. cerevisiae deletion strains, locus YJL095W, strain BCK1, stronger effect = lower value 0.983 and 0.978 | S. cerevisiae deletion strains, locus YJL134W, strain LCB3, stronger effect = lower value 0.994 | S. cerevisiae deletion strains, locus YJL168C, strain set2, stronger effect = lower value 0.981 | S. cerevisiae deletion strains, locus YJL187C, strain SWE1 (second series), stronger effect = lower value 0.984 | S. cerevisiae deletion strains, locus YJR043C, strain POL32, stronger effect = lower value 0.971 | S. cerevisiae deletion strains, locus YJR066W, strain TOR1, stronger effect = lower value 0.939 | S. cerevisiae deletion strains, locus YJR075W, strain HOC1, stronger effect = lower value 0.983 | S. cerevisiae deletion strains, locus YKL009W, strain mrt4, stronger effect = lower value 1.02 | S. cerevisiae deletion strains, locus YKL068W, stronger effect = lower value 0.983 | S. cerevisiae deletion strains, locus YKL085W, strain MDH1 (second series), stronger effect = lower value 0.981 | S. cerevisiae deletion strains, locus YKL085W, strain MDH1, stronger effect = lower value 0.981 | S. cerevisiae deletion strains, locus YKL190W, strain CNB1, stronger effect = lower value 0.997 | S. cerevisiae deletion strains, locus YKR001C, strain vps1, stronger effect = lower value 1.02 | S. cerevisiae deletion strains, locus YLR039C, strain RIC1, stronger effect = lower value 1.06 | S. cerevisiae deletion strains, locus YLR058C, strain SHM2, stronger effect = lower value 1 | S. cerevisiae deletion strains, locus YLR102C, strain apc9, stronger effect = lower value 0.991 | S. cerevisiae deletion strains, locus YLR113W, strain HOG1, stronger effect = lower value 0.969 | S. cerevisiae deletion strains, locus YLR262C, strain YPT6, stronger effect = lower value 1.05 | S. cerevisiae deletion strains, locus YLR268W, strain sec22, stronger effect = lower value 0.96 | S. cerevisiae deletion strains, locus YLR330W, strain CHS5, stronger effect = lower value 0.989 | S. cerevisiae deletion strains, locus YLR342W, strain FKS1 (second series), stronger effect = lower value 1.06 | S. cerevisiae deletion strains, locus YLR371W, strain rom2, stronger effect = lower value 0.99 | S. cerevisiae deletion strains, locus YLR418C, strain cdc73, stronger effect = lower value 1.01 | S. cerevisiae deletion strains, locus YML016C, strain PPZ1, stronger effect = lower value 1.01 | S. cerevisiae deletion strains, locus YML032C, strain rad52, stronger effect = lower value 0.97 | S. cerevisiae deletion strains, locus YML124C, strain tub3, stronger effect = lower value 0.996 | S. cerevisiae deletion strains, locus YMR078C, strain ctf18, stronger effect = lower value 0.978 | S. cerevisiae deletion strains, locus YMR223W, strain ubp8, stronger effect = lower value 1.04 | S. cerevisiae deletion strains, locus YMR263W, strain SAP30, stronger effect = lower value 0.982 | S. cerevisiae deletion strains, locus YMR307W, strain GAS1, stronger effect = lower value 1.05 | S. cerevisiae deletion strains, locus YNL067W, strain RPL9B, stronger effect = lower value 0.97 | S. cerevisiae deletion strains, locus YNL128W, strain TEP1, stronger effect = lower value 0.994 | S. cerevisiae deletion strains, locus YNL153C, strain GIM3, stronger effect = lower value 0.988 | S. cerevisiae deletion strains, locus YNL183C, strain NPR1, stronger effect = lower value 0.937 | S. cerevisiae deletion strains, locus YNL233W, strain BNI4, stronger effect = lower value 1.01 | S. cerevisiae deletion strains, locus YNL250W, strain rad50, stronger effect = lower value 0.993 | S. cerevisiae deletion strains, locus YNL271C, strain bni1, stronger effect = lower value 0.987 | S. cerevisiae deletion strains, locus YNL298W, strain CLA4, stronger effect = lower value 0.993 | S. cerevisiae deletion strains, locus YNL307C, strain MCK1, stronger effect = lower value 0.999 | S. cerevisiae deletion strains, locus YNL322C, strain KRE1, stronger effect = lower value 0.992 | S. cerevisiae deletion strains, locus YNR052C, strain pop2, stronger effect = lower value 0.984 | S. cerevisiae deletion strains, locus YOL006C, strain TOP1, stronger effect = lower value 1.01 | S. cerevisiae deletion strains, locus YOL012C, strain htz1 0.754 | S. cerevisiae deletion strains, locus YOL147C, strain pex11, stronger effect = lower value 0.997 | S. cerevisiae deletion strains, locus YOR061W, strain CKA2, stronger effect = lower value 1.01 | S. cerevisiae deletion strains, locus YOR069W, strain VPS5, stronger effect = lower value 0.998 | S. cerevisiae deletion strains, locus YOR136W, strain idh2, stronger effect = lower value 1.01 | S. cerevisiae deletion strains, locus YOR144C, strain elg1, stronger effect = lower value 0.998 | S. cerevisiae deletion strains, locus YOR184W, strain ser1, stronger effect = lower value 0.983 | S. cerevisiae deletion strains, locus YOR231W, strain MKK1, stronger effect = lower value 0.964 | S. cerevisiae deletion strains, locus YOR316C, strain cot1, stronger effect = lower value 0.981 | S. cerevisiae deletion strains, locus YPL055C, strain LGE1, stronger effect = lower value 0.949 | S. cerevisiae deletion strains, locus YPL241C, strain CIN2, stronger effect = lower value 1.01 | S. cerevisiae deletion strains, locus YPL256C, strain CLN2, stronger effect = lower value 0.972 | S. cerevisiae deletion strains, locus YPR119W, strain clb2, stronger effect = lower value 0.99 | S. cerevisiae deletion strains, locus YPR141C, strain kar3, stronger effect = lower value 0.992 | S. cerevisiae deletion strains, locus YPR163C, strain tif3, stronger effect = lower value 0.994 | S. cerevisiae deletion strains, locus YPR167C, strain met16, stronger effect = lower value 0.975 | S. cerevisiae deletion strains, strain wtn01, stronger effect = lower value 0.962 | S. cerevisiae strains, strain wild type, stronger effect = lower value 1
